This is one part of the list. The true hit rate is not given.

This is an account of results in the emibetuzumab library of Makowski et al. (2022).

First the molecules themselves.
B1: VH:VL chains; a variant is named by its letters at X, in order (parent)
chain 1: QVQLVQSGAEVKKPGASVKVSCKASGYTFTDYXMHWVRQAPGQGLEWMGXVNPNXXXTTYNQKFEGRVTMTTDTSTSTAYMELRSLRSDDTAVYYCARXNXLDXWGQGTTVTVSS
chain 2: DIQMTQSPSSLSASVGDRVTITCSVSSSVSSIYLHWYQQKPGKAPKLLIYSTSNLASGVPSRFSGSGSGTDFTLTISSLQPEDFATYYCQVYSGYPLTFGGGTKVEIK

In the test the parent is B1. Put plainly: yeast display scFab, FACS + sequencing. The settings on record: with MET. The method, boiled down: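 Heavy-chain CDR mutant scFab yeast surface library, enriched by two magnetic rounds on HGFR-Fc-coated Protein A beads and then by FACS. Cells were labelled with 1 nM HGFR-Fc in PBSB with 1% milk and anti-Myc for 3 h at room temperature, and the top 50% antigen-positive cells were gated. Round-3 sorted and input populations were deep sequenced in two replicates. Antigen binding call: positive if a sequence occurred in both antigen-positive samples, negative if it occurred only in input.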
Take SEEGTDWY: the antigen binding call was “no binding”.

In the case of DAGGAAAD, the antigen binding call was “no binding”.

With YEGTGAGA, the antigen binding call was “no binding”.

In the case of VKGRSDWV, the antigen binding call is “no binding”.

Turning to YAGRGDSA, the antigen binding call is reported as “no binding”.

YAGRGASA: the antigen binding call was “no binding”.

FKRRSVGA: the antigen binding call is listed as “no binding”.

Regarding YKGRSASV, the antigen binding call is given as “binds”.

Take YKGRGASD: the antigen binding call is recorded as “binds”.

As for VKGRSFLV, the antigen binding call is reported as “no binding”.

For the variant YKRRSASA, the antigen binding call is given as “binds”.

Turning to YKGRGASA, the antigen binding call is given as “binds”.

With VERGTYGV, the antigen binding call is “no binding”.

In the case of AKTKSDWV, the antigen binding call is given as “no binding”.

In the case of VTTRDDSD, the antigen binding call is listed as “no binding”.

VAGTGDWY: the antigen binding call was “no binding”.

Turning to DTEGDAGD, the antigen binding call is reported as “no binding”.

Consider VTGESDWY, for which the antigen binding call is on record as “no binding”.

With FRKGGSGV, the antigen binding call is reported as “binds”.

As for VTGEGALV, the antigen binding call was “no binding”.

In the case of FRGEGFSV, the antigen binding call is on record as “no binding”.

Regarding FRGEGALV, the antigen binding call is listed as “binds”.

As to FRGKGSGV, the antigen binding call was “binds”.

With FRGGGSGV, the antigen binding call is “binds”.

Turning to FRGKGFGV, the antigen binding call is recorded as “no binding”.

For FRGGGFVV, the antigen binding call is “no binding”.

On to FKGGNVGV, for which the antigen binding call is “no binding”.

Consider ARGEGSGV, for which the antigen binding call is listed as “no binding”.

FRGGGVGV: the antigen binding call was “binds”.

With FRGGSSGV, the antigen binding call is reported as “binds”.

Turning to FAGEGAGV, the antigen binding call was “no binding”.

Regarding VRGGGVGV, the antigen binding call was “no binding”.

As to FRGEGSGV, the antigen binding call is on record as “binds”.

As for STEGGSVY, the antigen binding call is given as “no binding”.

For SKTKSDWA, the antigen binding call is recorded as “no binding”.

Regarding SGEGGAVA, the antigen binding call was “no binding”.

For DEAGGDGY, the antigen binding call is on record as “no binding”.

For the variant YRRGDSLY, the antigen binding call is given as “binds”.

For the variant YRRGSALY, the antigen binding call is on record as “binds”.

For the variant YRRGSSLY, the antigen binding call was “binds”.

YRKESAVY: the antigen binding call was “binds”.

For the variant FARKSDSS, the antigen binding call is “no binding”.

Take DKKKDVVF: the antigen binding call was “no binding”.

In the case of FKTAGSAV chain 1 R67H, the antigen binding call is listed as “no binding”.

For the variant YRRGSYVY, the antigen binding call was “no binding”.

As for YRRGSAVY, the antigen binding call is listed as “binds”.

For the variant ATGGAALD, the antigen binding call is reported as “no binding”.

Regarding YRKGSSAA, the antigen binding call is reported as “binds”.

For the variant YRKGGSAA, the antigen binding call is “binds”.

Take VAEEDAGY: the antigen binding call was “no binding”.

On to DARGAYLV, for which the antigen binding call is given as “no binding”.

In the case of YRAGDFGV, the antigen binding call is reported as “no binding”.

For the variant YRGKAAGV, the antigen binding call was “binds”.

Turning to YRGKAFGV, the antigen binding call was “binds”.

In the case of YTGTSAGV, the antigen binding call was “no binding”.

Regarding YKGRSAVY, the antigen binding call is given as “no binding”.

On to VRARGAAD, for which the antigen binding call is “binds”.

For YKARGAVY, the antigen binding call was “binds”.

Turning to VTGTGAAD, the antigen binding call is recorded as “no binding”.

As for VKAASAVY, the antigen binding call was “no binding”.

Turning to VAEGDAAD, the antigen binding call was “no binding”.

Take YRARGAAY: the antigen binding call is “binds”.

Turning to FRARGAAY, the antigen binding call was “binds”.

As for DRRANFLY, the antigen binding call was “no binding”.

On to DREEGDGS, for which the antigen binding call is on record as “no binding”.

With YKARGAAY, the antigen binding call is given as “binds”.

Consider VRARGAAY, for which the antigen binding call is on record as “binds”.

Turning to VEGTSAAY, the antigen binding call is recorded as “no binding”.

In the case of DKATGDAY, the antigen binding call was “no binding”.

Regarding FRRTDFVA chain 1 C22Y, the antigen binding call was “no binding”.

Regarding ARKTGAGA, the antigen binding call is listed as “no binding”.

As to ARGRGSAA, the antigen binding call is reported as “binds”.

In the case of AEEEGSAA, the antigen binding call is “no binding”.

On to AETKGAAA, for which the antigen binding call was “no binding”.

For the variant ARRRGSAA, the antigen binding call is “binds”.

Consider ARGRSDVA, for which the antigen binding call is on record as “no binding”.

ARRRGAAA: the antigen binding call is “binds”.

For ARGRGSVA, the antigen binding call is reported as “binds”.

In the case of VETTDSWV, the antigen binding call is “no binding”.

VAERSFGV: the antigen binding call is given as “no binding”.

On to VEEAAAGV, for which the antigen binding call is “no binding”.

Regarding FTRESFAA, the antigen binding call is “no binding”.

Take ARAGSAWA: the antigen binding call was “no binding”.

As for ARAGGAAA, the antigen binding call is listed as “binds”.

For the variant ARAGDAVA, the antigen binding call was “no binding”.

Turning to DAGKGAGD, the antigen binding call is on record as “no binding”.

As to SKGRSDVF, the antigen binding call is “no binding”.

With SKGRGAGS, the antigen binding call is on record as “binds”.

Regarding YKGKGSGF, the antigen binding call is “binds”.

For SKGKGAGD, the antigen binding call is reported as “binds”.

Turning to YKGKGAGF, the antigen binding call is on record as “binds”.

As to YKGKGFGF, the antigen binding call is “no binding”.

Consider SKGKGAGF, for which the antigen binding call is listed as “binds”.

Turning to DGEGGDWD, the antigen binding call is listed as “no binding”.

VGRTSFGF: the antigen binding call is “no binding”.

In the case of YKAGGSLF, the antigen binding call is on record as “binds”.

For YKAGGFWF, the antigen binding call is given as “no binding”.

Regarding YKGKGSLF, the antigen binding call is listed as “binds”.

For the variant VKGRADWF, the antigen binding call is “no binding”.

Turning to VTGEDDVV, the antigen binding call was “no binding”.

As to VKGRADAV, the antigen binding call is “no binding”.

As for ARGRGSSS, the antigen binding call is on record as “binds”.

As to SAGRGDGS, the antigen binding call is recorded as “no binding”.

For AATTDSSS, the antigen binding call is listed as “no binding”.

For the variant SRGRGVLV, the antigen binding call is “no binding”.

On to SRGRGSSS, for which the antigen binding call is reported as “binds”.

Regarding SRGRGSLS, the antigen binding call is on record as “binds”.

Take SGTADSSS: the antigen binding call is on record as “no binding”.
